Assay results from PubChem BioAssay (NCI).
Values joined by “and” are separate entries in the source; they are usually repeats but may differ in a detail not shown here. Equal values may be shown once. About 83,000 compounds went through this panel and 20% of them were active in at least one assay; those are over-represented in the sample as a whole.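 Note: values are percent growth. 100 is the growth of untreated cells, values between 100 and 0 indicate rising inhibition; between -100 and 0 indicates cell death.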 Active and inactive are the calls of the source. How the source made its calls: active means growth percent below 10; inactive means the rest.

Each molecule was assayed on MDA-MB-468 breast (assay: NCI-60 one-dose screen, 48 h (100 = growth as untreated, 0 = no growth, -100 = all killed)). Details: 10 µM unless noted.

Row | SMILES | growth
1 | CC(c1ccccc1)n1ccnc1CO (centres undefined) | 101% (inactive)
2 | O=C(O)c1ccc(OCc2ccccc2)cc1 | 104% (inactive)
3 | c1ccc(-c2n[nH]c(-c3ccccn3)n2)nc1 | 100% (inactive)
4 | CCNc1nc(C(F)(F)F)nc2c1sc(=S)n2-c1ccccc1 | 81.6% (inactive)
5 | N#Cc1ccc(-n2cnc(NC(=O)[C@H]3CCN(C#N)C3)c2)cc1 | -38.1% (active)
6 | CCOC(=O)c1cc(C(=O)c2cc(OC)c(OC)c(OC)c2)n2c1ccc1ccccc12 | 1.54% (active)
7 | C/C(=N/NC(N)=O)c1ccco1 | 110% (inactive)
8 | O=C1Nc2ccccc2/C1=C/c1ccc(OCC(=O)c2ccccc2)cc1 | 94.6% (inactive)
9 | COc1nc(Nc2cccc(C(F)(F)F)c2)nc(OC)n1 | 112% (inactive)
10 | CCOC(=O)C1=C(C)N=C2Sc3ccccc3N2C1c1ccccc1 (centres undefined) | 74.8% (inactive)
11 | COc1ccc2c(Cl)cc(NC(=O)Nc3c(C)cccc3C)nc2c1 | 79.2% (inactive)
12 | COc1ccc2c(c1)C=CC1(O2)Oc2ccc(OC)cc2C=C1C (centres undefined) | 47.3% (inactive)
13 | Cc1nn(-c2ccccc2)c2nc(C)n(-c3ccc(Br)cc3)c(=O)c12 | -5.99% (active)
14 | Cc1[nH]c2ncnc(Oc3ccc(NC(=O)Nc4ccc(Cl)c(C(F)(F)F)c4)cc3)c2c1C | 69.5% (inactive)
15 | CCOC(=S)SCc1ccc(Cl)cc1 | 106% (inactive)
16 | Cc1ccc(-c2csc(N)n2)cc1 | 104% (inactive)
17 | C(=N\OCCc1ccccc1)/c1ccccn1 | 112% (inactive) and 107% (inactive)
18 | CC(C)(C)C(CCc1ccc(Cl)cc1)N1CCN(C2CCCCC2)CC1 (centres undefined) | 58.3% (inactive)
19 | CSc1nc(N)c(N=Nc2ccc(S(=O)(=O)Nc3nnc(C)s3)cc2)c(=O)[nH]1 | 93.4% (inactive)
20 | O=C(Cn1ccc2ccccc21)Nc1ccc(-c2nc3ccccc3s2)cc1 | -50.2% (active)

Row | SMILES | growth
21 | COc1ccc(C2CC(c3cccc(Nc4ccncc4)c3)=NN2c2ccccc2)cc1 (centres undefined) | 15.7% (inactive)
22 | CCCCCCCCCCCCCCCCCc1nccn1CCO | 91.5% (inactive)
23 | O=C1/C(=C/c2cccc(Cl)c2)CCc2ccccc21 | 93.5% (inactive)
24 | CCCCc1oc2ccccc2c1C(=O)c1cc(I)c(OCCN(CC)CC)c(I)c1 | -87.4% (active)
25 | Nc1n[nH]c2cc(F)c([C@@H]3Nc4c(F)cc5[nH]ncc5c4[C@H]4C5CCC(C5)[C@@H]34)cc12 (some centres undefined) | -0.149% (active)
26 | CC1(C)CCC(S(=O)(=O)c2ccc3c(c2)/C(=N\O)c2cc(S(=O)(=O)N4CCN(c5ccc(F)cc5O)CC4)ccc2-3)CC1 | -82.5% (active)
27 | CN(C)CCC(O)(Cc1ccccc1)c1ccccc1 (centres undefined) | 110% (inactive)
28 | C[C@@H](Oc1cc(-c2cnn(C3CC4(CCNCC4)C3)c2)cnc1N)c1c(F)ccc(Cl)c1Cl | -53.3% (active)
29 | O=[N+]([O-])c1ccc2nc3c4ccccc4c4ccccc4c3nc2c1 | 75.2% (inactive)
30 | Cc1ccc2nc(NC(=O)CSC(=S)N3CCN(Cc4ccccc4)CC3)sc2c1 | -76.4% (active)
31 | CN(C)c1nc(-c2cccs2)n2nc(-c3ccc(Cl)cc3)cc2n1 | 33.6% (inactive)
32 | O=C(/C=C/c1ccccc1)CC(c1ccccc1)N1CCOCC1 (centres undefined) | 92.4% (inactive)
33 | COc1cc2c(cc1-c1c(C)noc1C)ncc1nc(C3CCCCC3)n([C@@H](C)COC(F)F)c12 | 32.6% (inactive)
34 | COc1cccc2c(=O)c3c(sc12)c(NCCCNCCO)nc1ccccc13 | 71.3% (inactive)
35 | O=C(O)c1ccc(-n2cc(/C=N/Nc3ccc(Cl)cc3Cl)c(-c3ccccc3)n2)cc1 | 79.7% (inactive)
36 | CCN(CC)CCC(=O)c1cccc2ccccc12 | 84.5% (inactive)
37 | COC(=O)C(C)NC1=C(Cl)C(=O)C(NC(C)C(=O)OC)=C(Cl)C1=O (centres undefined) | 63.6% (inactive)
38 | CNc1ccc(Br)cc1-c1n[nH]c(=O)[nH]c1=O | 120% (inactive)
39 | O=C(CCN1C(=O)c2ccccc2C1=O)Nc1ccc(Cl)cc1 | 116% (inactive)
